Among all 53,000 sequences or so, about 3,700 (7%) were called active. Only a selection was taken, and actives are over-represented in it overall. Unmarked numbers belong to inactive results.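 The calls were made as follows: active = gene knockdowns whose robust z-score for IL-1 alpha signal is at least 2 or at most -2, so actives lie on both sides; inactive = the rest.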
test: Components of the Cytosolic LPS Sensing Pathway: Gene Identification via Genome-wide siRNA Screen; settings: RAW264.7 macrophages, IL-1a HTRF, actives lie on both sides, screened at 100 nM (by protocol), cells primed 5 h with Pam3CSK4 first;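 also: robust z of the log signal after scaling to non-targeting control siRNA wells of the plate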
In short: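 Knockdown: 100 nM siRNA, 48h, RAW264.7. Stimulation: Pam3CSK4 5 h, then LipidA via TransIT-TKO 24 h. Output: supernatant IL-1a HTRF, negative-control-normalized, log robust z-score; viability by CellTiter-Glo.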

Compared with GGCAAACAAAUGGUUUGUUTT against Zfp324, GGUUCUCGGUAAAUCCUGCTT against Slc35b1 is lower in z-score: -0.544 for the first, -1.07 for the second.

First: GGAGGUUGAGGCUUCUAAGTT against Pacsin3
Second: GGAUAAUGAGCUGAACAUATT against Nek7
The z-score of the first is higher: 1.2 for the first, -0.0844 for the second.

Compared with GCCUCACUUUGACUGUCGCTT against Tpgs2, GGAGAAAGUGAUUGACAUATT against Lpin2 is higher in z-score: -0.289 for the first, -0.0579 for the second.

Compared with GGAAGGGUUUGUUUGUUUATT against Nkiras1, GGCCUUGAAAGCCAUUGGUTT against Kmo is lower in z-score: 1.55 for the first, -0.728 for the second.

Going from GGACUUGAAGAACUGUUAUTT against Hspa13 to CGUGCUGUAUGGCAAAGUUTT against Bst1, the z-score rises from -0.0642 to 0.563.

Going from GCCCAUGUUUGUGAGGGUUTT against Fem1al to GGUUCCAAUGCUAUUGAAUTT against Tc2n, the z-score rises from -0.0893 to 0.391.

Going from GGUUAUAUUAUGUAGCCUATT against Klf17 to GGUCACAGUUGGCAAAGAUTT against Myh11, the z-score falls from 0.332 to -0.521.

First: GCGUAAGCAGCAAGAUGGATT against Ash2l
Second: GCUUUCAAGUGGUUAUGAATT against Nsun6
The z-score of the first is higher: 1.21 for the first, 0.0136 for the second.

Going from GCGACCAUUUCGUUUUAGUTT against Frat1 to GGAAAGCAAGUCGUAAGCCTT against Mrps10, the z-score falls from 1.07 to -0.755.

Compared with AAUGCUCAGAAAGAAUAACTT against Sprr2e, UGUUACUGGACUCUCCACATT against Olfr320 is higher in z-score: -0.31 for the first, 0.372 for the second.

Compared with GCUGUGUUAGGAUUGUCCATT against Olfr553, GGCAUCAAGUCCAUUUUUGTT against Slc12a4 is lower in z-score: 0.252 for the first, 0.108 for the second.

Compared with GGCAGGCAGAAAGCUUUGUTT against Olfr1054, GCUAAUCACCAAAGCUGAGTT against Larp7 is lower in z-score: 1.8 for the first, 0.546 for the second.

First: CCUAAUCUUCGUGCUUUACTT against Minpp1
Second: CCUGUGAAAGAUGCUUAUATT against Capn7
The z-score of the first is higher: 1.4 for the first, -1.65 for the second.

First: GCUCAGCUAGCAGAAAUUCTT against Nlrp2
Second: GGAGGCCAAAGGACUGAUCTT against Hectd4
The z-score of the first is lower: -1.76 for the first, 1.56 for the second.

Compared with CCACAGACAGUUAUUACUGTT against Adgre1, CCCAAGAGUGUUUGAGAACTT against Zbtb43 is higher in z-score: -1 for the first, 0.213 for the second.

Going from GGCAUUUAUUAUCAGGCUGTT against Pes1 to “GCUCGAGAAGAGUUUGUUATT against 1700030J22Rik”, the z-score rises from 0.665 to 0.933.

First: GCAACUUGUUAGUGGACUCTT against Olfr620
Second: GCUAUGUGGGAAGUUUCAUTT against Tmem263
The z-score of the first is lower: -1.08 for the first, 0.924 for the second.

First: GCGUGGAGUCUUCAGUCAUTT against Vhl
Second: GGAGAAGAGGACAGAAGCCTT against Akt1s1
The z-score of the first is lower: -0.101 for the first, 0.757 for the second.

Compared with “GCUCAAAACAAUCCACGCCTT against 1700006J14Rik”, GGAUGAGAACAACUCUGCUTT against Lrtm2 is higher in z-score: -0.47 for the first, 0.439 for the second.

First: GGACCUGUUUGAUUUGGUGTT against Nf2
Second: GGAAAACCUUGGACAGGAGTT against Olfr876
The z-score of the first is higher: 0.8 for the first, -0.267 for the second.

First: UGUGACUAUUGUUACUGUGTT against Olfr1512
Second: CGAAUGUGGCUAUGACCUGTT against Kif6
The z-score of the first is lower: -1.06 for the first, 0.555 for the second.

Compared with GGAAAAGGAGGUGGUACUGTT against Acan, GCAUACAGCUCAACAGUCATT against Padi2 is lower in z-score: 0.743 for the first, -0.51 for the second.

Compared with GGAGAAGUAGAUGUAUAUGTT against Prkar1b, GUACACCACAAUCCUCACCTT against Olfr677 is higher in z-score: -1.4 for the first, -0.0852 for the second.

Going from GGUCCAGAGAAUGUUAUUATT against Spinkl to GGGAACUUCCUUGAGAAGATT against Mgat4d, the z-score rises from 0.263 to 0.654.

First: GCAACGUGUCUUUUCAAACTT against P2ry10b
Second: GUUUCCUUGUGCUAAUGUUTT against Olfr1199
The z-score of the first is lower: -0.223 for the first, 1.15 for the second.

Compared with GGCUCCAACAUAGAAAUGATT against Tpbpa, GCUACGCAUUGAGGAGCUATT against Pkn1 is lower in z-score: 0.38 for the first, 0.168 for the second.

Going from GGCUGCCAAGAAAAUCUAUTT against Rab14 to GGAUGAACUCAUGAGAGCCTT against Cyb5r4, the z-score falls from 0.363 to -0.323.

Sequence CCGAGGUUGUGAAACGAUGTT against Trp63 has a z-score of -1.47.

In the case of “GGAAGCAUGCAAUGAUAUUTT against 4933431E20Rik”, the z-score is reported as -2.31 (active).
For GCGCGACAAAUCGUAGGCUTT against Mamstr, the z-score was -2.13 (active).
In the case of GCACUUCCCUCCCUAUGCATT against Cep20, the z-score is reported as -2.11 (active).
In the case of CGUGUAUCGUUGUCUGAAUTT against Donson, the z-score is reported as 2.75 (active).
With GGUACACUACAUGACUCAUTT against Sall4 the z-score was 2.35 (active).
With CGGGAUGACUACAAUCUGGTT against Ssbp3 the z-score was -2.17 (active).
With GGCCUAUAGGUUGGGCUCUTT against Tonsl the z-score was -2.57 (active).
With GUUCAUGUCUAUCCUGUCUTT against Hba-x the z-score was -2.45 (active).
With GCAGUACCGAGCAGCAGAATT against Acad10 the z-score was -2.41 (active).
In the case of GAAUAGAAGGGAAGAAAGUTT against Crb3, the z-score is reported as -2.08 (active).
With GGAAAACCUAAUAAGGUUCTT against Iqce the z-score was 2.72 (active).
In the case of GCUUAUGUCGAAUGAUAGCTT against Id2, the z-score is reported as -4.22 (active).
For GGGUUGAAAGAGCUUGCCATT against Vmn1r198, the z-score was -2.56 (active).
